# Measured values: PubChem BioAssay AID2073 (Sanford-Burnham Center for Chemical Genomics, 2009)
# Screen size: about 290,000 compounds; about 570 (0.2%) were called active. Another 1% or so got no clear call; they are omitted. Rule as the data show it: active = inhibition mostly above about 51% (no sharp cut-off); inconclusive = no clear call, values can overlap the other calls; inactive = mostly below about 53%. Shown is part of a subset that was picked to be rich in actives.
# Biological target: Voltage-dependent N-type calcium channel subunit alpha-1B (Homo sapiens) (UniProt Q00975)
# Test: inhibitors of Mint1-CaV2.2 protein interaction, biochemical, HTRF (AID 2073)
# Settings: at 20 µM, stronger effect = higher value
# [1] = measured here: average of repeat tests
# Voltage-dependent N-type calcium channel subunit alpha-1B (Homo sapiens), sequence (Q00975 whole entry, looked up): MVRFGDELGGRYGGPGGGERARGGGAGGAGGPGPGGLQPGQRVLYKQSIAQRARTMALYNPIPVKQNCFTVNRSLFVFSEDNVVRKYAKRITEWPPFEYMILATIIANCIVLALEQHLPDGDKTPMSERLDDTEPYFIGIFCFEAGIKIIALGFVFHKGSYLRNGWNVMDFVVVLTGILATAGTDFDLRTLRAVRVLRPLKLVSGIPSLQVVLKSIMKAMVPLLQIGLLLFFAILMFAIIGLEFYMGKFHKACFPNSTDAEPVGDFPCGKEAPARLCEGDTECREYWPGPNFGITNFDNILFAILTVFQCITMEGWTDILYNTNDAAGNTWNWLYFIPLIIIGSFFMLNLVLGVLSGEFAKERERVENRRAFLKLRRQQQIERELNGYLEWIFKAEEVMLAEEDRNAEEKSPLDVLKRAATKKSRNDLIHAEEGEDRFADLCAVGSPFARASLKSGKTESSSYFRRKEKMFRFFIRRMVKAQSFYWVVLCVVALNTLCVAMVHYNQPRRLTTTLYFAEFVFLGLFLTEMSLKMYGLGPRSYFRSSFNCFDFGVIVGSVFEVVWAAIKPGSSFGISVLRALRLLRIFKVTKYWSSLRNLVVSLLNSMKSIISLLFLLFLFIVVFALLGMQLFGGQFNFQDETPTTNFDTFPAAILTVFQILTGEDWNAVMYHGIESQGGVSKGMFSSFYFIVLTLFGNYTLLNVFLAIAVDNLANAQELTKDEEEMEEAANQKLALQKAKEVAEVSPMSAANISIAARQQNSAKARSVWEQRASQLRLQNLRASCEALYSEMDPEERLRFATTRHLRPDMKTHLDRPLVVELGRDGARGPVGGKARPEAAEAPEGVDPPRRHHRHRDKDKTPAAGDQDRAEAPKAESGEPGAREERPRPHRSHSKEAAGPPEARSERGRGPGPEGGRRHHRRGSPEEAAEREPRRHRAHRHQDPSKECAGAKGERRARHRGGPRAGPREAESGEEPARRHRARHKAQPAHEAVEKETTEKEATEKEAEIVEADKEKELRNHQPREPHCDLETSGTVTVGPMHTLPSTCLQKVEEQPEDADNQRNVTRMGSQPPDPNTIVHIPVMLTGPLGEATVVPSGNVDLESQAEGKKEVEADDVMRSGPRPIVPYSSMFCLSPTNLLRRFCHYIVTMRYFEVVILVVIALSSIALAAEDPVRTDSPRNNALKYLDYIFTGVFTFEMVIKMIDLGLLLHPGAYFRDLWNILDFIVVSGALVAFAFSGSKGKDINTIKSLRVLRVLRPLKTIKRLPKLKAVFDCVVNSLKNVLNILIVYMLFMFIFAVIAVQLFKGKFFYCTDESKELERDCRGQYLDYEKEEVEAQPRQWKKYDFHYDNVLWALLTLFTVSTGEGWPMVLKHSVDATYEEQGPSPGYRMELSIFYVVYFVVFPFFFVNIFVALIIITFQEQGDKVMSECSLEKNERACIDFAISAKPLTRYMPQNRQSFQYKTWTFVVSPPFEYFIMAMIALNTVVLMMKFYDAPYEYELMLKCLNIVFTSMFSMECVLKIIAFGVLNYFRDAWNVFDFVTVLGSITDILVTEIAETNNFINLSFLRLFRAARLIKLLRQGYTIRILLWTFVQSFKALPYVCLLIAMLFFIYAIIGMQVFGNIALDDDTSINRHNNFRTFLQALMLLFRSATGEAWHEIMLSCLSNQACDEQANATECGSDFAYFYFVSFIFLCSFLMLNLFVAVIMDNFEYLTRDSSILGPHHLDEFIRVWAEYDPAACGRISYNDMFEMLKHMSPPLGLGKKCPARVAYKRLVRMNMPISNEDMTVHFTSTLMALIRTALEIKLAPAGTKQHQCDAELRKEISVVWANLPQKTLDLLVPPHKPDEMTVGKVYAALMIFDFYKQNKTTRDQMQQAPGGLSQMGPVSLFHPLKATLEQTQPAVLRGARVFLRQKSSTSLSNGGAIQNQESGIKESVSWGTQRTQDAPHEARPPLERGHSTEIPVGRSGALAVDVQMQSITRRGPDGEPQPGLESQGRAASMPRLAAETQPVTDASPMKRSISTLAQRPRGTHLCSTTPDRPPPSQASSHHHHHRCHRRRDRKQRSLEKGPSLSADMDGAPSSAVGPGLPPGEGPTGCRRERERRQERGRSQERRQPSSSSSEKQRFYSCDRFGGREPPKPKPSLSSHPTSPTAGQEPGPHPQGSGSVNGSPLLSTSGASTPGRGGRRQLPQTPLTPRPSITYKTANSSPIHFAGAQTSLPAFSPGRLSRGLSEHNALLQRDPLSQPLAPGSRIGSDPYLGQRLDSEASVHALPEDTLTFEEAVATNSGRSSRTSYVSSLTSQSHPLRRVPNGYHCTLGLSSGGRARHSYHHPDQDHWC
SMILES,inhibition,inhibition [1]
O=c1cc(O)c2sc(Nc3ccc(F)c(Cl)c3)nc2[nH]1,86.3% (active),–
NS(=O)(=O)c1ccc(NC(=O)COC(=O)c2cnccn2)cc1,51.2% (active),–
CN1CCN(c2c(F)cc3c(=O)c(C(=O)O)cn(CCF)c3c2F)CC1,29.5% (inactive),–
NC(=O)COC(=O)c1cc(-c2ccco2)nc2ccccc12,14.1% (inactive),–
CS(=O)(=O)Nc1cccc2[nH]ncc12,6.1% (inactive),–
COc1cc(OC)c(C2C(C#N)=C(C)NC(C)=C2C#N)c(C(=O)O)c1,-3.5% (inactive),–
Cc1ccc([N+](=O)[O-])cc1N,0% (inactive),–
COCCCNC(=O)c1cccn2c(=O)c3cc4ccccc4cc3nc12,-3.3% (inactive),–
CC(=O)Nc1ccc(NC(=O)COC(=O)c2cnccn2)cc1,15.7% (inactive),–
O=C(CSc1nnc(SCc2ccc(Cl)cc2)s1)N/N=C/c1c[nH]c2ccccc12,50.2% (inactive),42.7%
N#CC1=C2SCN(Cc3ccccc3)CN2C(=O)CC1c1ccccc1F (stereo not drawn),85.9% (inactive),29.1%
Cc1ccc(C(=O)c2ccccc2C(=O)OCC(=O)NC(C)(C)C)cc1,-3.7% (inactive),–
N#CCCN1CCCN(CCC#N)CCN(CCC#N)CCCN(CCC#N)CC1,-13.6% (inactive),–
Cc1cc(C)c2c(=O)n(CC(=O)Nc3ccc(Cl)cc3)sc2n1,23.2% (inactive),–
O=C(CC1(O)C(=O)N(C/C=C/c2ccccc2)c2ccccc21)c1ccccn1 (stereo not drawn),0% (inactive),–
COc1cccc(C2CC(=O)N3CN(c4ccccc4F)CSC3=C2C#N)c1 (stereo not drawn),75.5% (inactive),31%
O=C(COC(=O)c1ccc(S(=O)(=O)Nc2ccccc2)cc1)NCc1ccco1,-1.1% (inactive),–
Cc1[nH]n(C(N)=S)c(=O)c1N=Nc1cccc([N+](=O)[O-])c1C,14.9% (inactive),–
C[C@H]1[C@H](C)CC[C@]2(C)CC[C@]3(C)C(=CC[C@@H]4[C@@]5(C)CC[C@@H](O)[C@](C)(C(=O)O)[C@@H]5CC[C@]43C)[C@H]12,77% (active),–
NNC(=O)c1cccc(O)c1,19.5% (inactive),–
O=C(O)C1Nc2c(Cl)cc(Cl)cc2C2C=CCC12 (stereo not drawn),51.5% (active),–
OC1CNCc2cc3c(cc21)OCCO3 (stereo not drawn),-5.4% (inactive),–
O=C(O)c1cccc(NC(=O)c2ccc3c(c2)C(=O)N(c2cccc([N+](=O)[O-])c2)C3=O)c1,26.4% (inactive),–

SMILES,inhibition,inhibition [1]
N#C/C(=C/c1ccc(N2CCOCC2)o1)c1ccc(Cl)cc1,51.9% (active),–
C=C(C)Cn1c(C2CC(=O)N(Cc3ccccc3)C2)nc2ccccc21 (stereo not drawn),-9.9% (inactive),–
Nc1cc(Cl)ccc1C(=O)OCC(=O)N1CCOCC1,7.5% (inactive),–
Cc1ccc(Nc2nc(=O)c3cccnc3s2)cc1,2.2% (inactive),–
COc1cc(/C=C2\SC(=N)N(c3ccc4c(c3)OCO4)C2=O)cc(OC)c1O,-8.5% (inactive),–
CCc1ccc(Nc2n[n+](-c3ccccc3)c(-c3ccc(OC)c(Br)c3)s2)cc1,19.2% (inactive),–
O=C(NCc1ccco1)c1cccn2c(=O)c3cc4ccccc4cc3nc12,54.4% (active),–
CCOc1ccc(N2C(=O)CC(S/C(N)=N/N=C/c3cccs3)C2=O)cc1 (stereo not drawn),10.6% (inactive),–
CC(C)(C)C1CCC(=NNC(=O)C(=O)NC2CCCCC2)CC1 (stereo not drawn),2.1% (inactive),–
C=CCN1C(=O)c2cccc3c(N4CCCCC4)ccc(c23)C1=O,53.2% (active),–
CCCCn1ccnc1C,-1.1% (inactive),–
O=C(Nc1ccc(C2=NCCN2)cc1)c1ccc(C(=O)Nc2ccc(C3=NCCN3)cc2)c([N+](=O)[O-])c1,30.7% (inactive),–
O=C(N/N=C/c1ccco1)c1cc(-c2ccc3ccccc3c2)n[nH]1,5.5% (inactive),–
Cn1nc(-c2ccccc2)cc1NC(=O)Nc1ccc(F)cc1,-0.7% (inactive),–
Cc1cc(C(=O)OCC(=O)Nc2cc(S(=O)(=O)N(C)C)ccc2C)c2ccccc2n1,-2.8% (inactive),–
CC1Oc2ccccc2N(CC(=O)N2CCc3ccccc32)C1=O (stereo not drawn),-10.9% (inactive),–
Cc1ccc(NC(=O)CCNS(=O)(=O)c2ccc3[nH]c(=O)oc3c2)c(C)c1,-0.1% (inactive),–
CCOC(=O)C1CCN(C(=O)CN(c2ccc3c(c2)OCCO3)S(C)(=O)=O)CC1,-9.6% (inactive),–
Fc1cccc2sc(Nc3nnc(-c4ccccc4)o3)nc12,38.5% (inactive),–
COc1cc(OC)c(NC(=O)c2ccc3c(SCC(=O)O)c4c(nc3c2)CCCC4)cc1Cl,44.9% (inactive),–
Cc1cc(C)c(NC(=O)CSc2nc3ccc(N4C(=O)c5ccccc5C4=O)cc3s2)c(C)c1,55.2% (active),–
CCc1c(C(C)S(=O)(=O)c2ccccc2)[nH]c(=O)n1CC (stereo not drawn),-7.8% (inactive),–
